Assay results: PubChem BioAssay
Records with an inconclusive call do not appear. Activity calls are given as the source filed them. Unless noted, how the calls were made is not given here.

Key:
[1] = yeast TOR pathway RPL19A-GFP modulators, primary screen, cell-based, S. cerevisiae, multiplex flow cytometry (AID 1862; in the data active means percent of DMSO control GFP below about 86%;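 further: lower values mimic rapamycin by blocking the RPL19A rise seen in DMSO cells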); conditions: S. cerevisiae RPL19A-GFP strain, flow cytometry fluorescence, 3 h; at 10 µM; stronger effect = lower value
[2] = modulators of MEP2-GFP levels in yeast, primary screen, S. cerevisiae, multiplex flow cytometry (AID 1867;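 active means GFP response, as percent of the DMSO control, above the screen-wide mean plus 3 SD, about 139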;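 further: median GFP channel fluorescence of barcode-gated MEP2-GFP cells measured by flow cytometry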); conditions: S. cerevisiae MEP2-GFP strain, 3 h, at 10 µM, stronger effect = higher value
[3] = modulators of CIT2-GFP expression in yeast, primary screen, S. cerevisiae, GFP fusion, multiplex flow cytometry (AID 1870;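 active means percent response above a set limit, the screen-wide mean plus 3 SD, cut at about 130% in these data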;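 further: barcoded CIT2-GFP strain pooled with four other GFP strains with rapamycin as positive control; median GFP fluorescence per well over plate mean of DMSO wells so 100% = DMSO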); conditions: 3 h, at 10 µM, stronger effect = higher value
[4] = modulators of LAP4-GFP expression in yeast, primary screen, S. cerevisiae, multiplex flow cytometry (AID 1873;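 active means GFP signal, as percent of the solvent control, above the screen mean plus 3 SD, about 149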); conditions: 3 h, at 10 µM, stronger effect = higher value
[5] = modulators of AGP1-GFP expression in yeast TOR pathway, primary screen, cell-based, multiplex flow cytometry, S. cerevisiae (AID 1887;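 active means GFP signal above the screen-wide mean plus 3 SD, that is over about 124.5% of the solvent control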;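 further: AGP1-GFP fusion strain of S. cerevisiae within a five-strain barcoded multiplex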); conditions: 3 h, at 10 µM, stronger effect = higher value
[6] = inhibitors of CD8+ T cell-vesicle binding, pilot screen, LFA-1/ICAM-1 modulator project, MLPCN validation set, flow cytometry (AID 2523;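 active means response below a set limit, under 55% cells CD8-positive and vesicle-bound, and CD8 cells' 90th-percentile brightness under 279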;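 on vesicle binding response: mean PE anti-B7-1 fluorescence of CD8+ cells relative to row control; 100% = QL9-loaded vesicles with DMSO vehicle in the same plate row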); conditions: 2C mouse CD8+ T cells, at 7 µM, stronger effect = lower value; double positive events: measured here: CD8+/vesicle+ event percentage
[7] = target: Integrin beta-1 (Homo sapiens) + Integrin alpha-4 (Homo sapiens) (UniProt P13612+P05556); experiment: inhibition of HUTS-21 binding to VLA-4, pilot screen, VLA-4 allosteric modulator project, U937 cells, HUTS-21 mAb, flow cytometry, validation set (AID 2674;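 active means inhibition above 50%, about 3 SD of the validation set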;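 further: antibody binding induced by the VLA-4 ligand LDV present at three times its Kd; 0% = LDV ligand with antibody and no compound and 100% = antibody without LDV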); conditions: HUTS-21 LIBS mAb binding, at 6.7 µM, stronger effect = higher value
[8] = superoxide lowering in aged yeast cells, pilot screen, validation compound set (AID 2706;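 active means superoxide response below 65% of plate, a cut near 3 SD across the whole screen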;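 further: yeast exposed to compound for one week at 30 degrees C before staining; 100% = mean of all compound wells on the same plate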); conditions: S. cerevisiae aging, superoxide DHE fluorescence; at 10 µM; stronger effect = lower value
[9] = target: Beta-adrenergic receptor kinase 1 (Homo sapiens) (UniProt P25098); experiment: GRK2 binders displacing RNA aptamer, biochemical, validation, human GRK2, bead flow cytometry (AID 488806;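 active means aptamer binding inhibition above 30%, about 3 SD of noise from non-fluorescent compounds; inactive means inhibition at or below 30%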); conditions: bead-bound GRK2, FAM-aptamer displacement, at 10 µM, stronger effect = higher value
[10] = target: Beta-2 adrenergic receptor (Homo sapiens) (UniProt P07550); experiment: beta2AR agonists driving receptor internalization, pilot screen, cell-based, FAP fluorogen, flow cytometry, validation set (AID 504459;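 active means percent response above 42, roughly 3 SD of non-fluorescent test compounds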;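 further: agonist-driven loss of surface beta2AR via internalization measured by FAP dye flow cytometry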); conditions: Am2.2-beta2AR cells, FAP surface receptor flow cytometry; at 10 µM; stronger effect = higher value
[11] = target: AP-2 complex subunit beta (Homo sapiens) (UniProt P63010); experiment: inhibitors of arrestin peptide binding to AP2, pilot screen, biochemical, validation set, GST-AP2 beads, flow cytometry (AID 504541;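 active means inhibition above 54%, about 3 SD of non-fluorescent compounds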;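 further: AP2 carries R879A mutation and is captured from E. coli lysate; bead-bound FITC arrestin peptide fluorescence measuring arrestin peptide binding to AP2; 0% = DMSO wells and 100% = excess unlabeled arrestin peptide control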); conditions: FITC arrestin peptide, at 10 µM, stronger effect = higher value
[12] = yeast V-ATPase proton transport modulators, S. cerevisiae, pHLuorin, HTS validation (AID 504600; in the data active means response above about 15%;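 further: plate controls were DMSO for no effect and reference compound for full effect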); conditions: S. cerevisiae pHLuorin cytosolic pH, at 10 µM, stronger effect = higher value
[13] = test system: anti-desmoglein-3 scFv antibody binding to human DSG3; experiment: inhibitors of anti-DSG3 scFv binding to DSG3, pilot screen, biochemical, validation compound set, bead-based, flow cytometry (AID 588368;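 active means binding below the plate cutoff, the plate median minus 3 SD, with a reading above zero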;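 further: signal is the median channel fluorescence of bead-bound GFP antibody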); conditions: Protein G beads, DSG3-Fc, scFv-GFP binding, at 10 µM, stronger effect = lower value
[14] = test system: Botulinum neurotoxin type F light chain protease (Clostridium botulinum); experiment: Botulinum neurotoxin type F light chain protease inhibition, multiplex microsphere flow cytometry, validation set (AID 588459); conditions: multiplex microsphere protease substrate cleavage assay, at 10 µM, stronger effect = higher value
[15] = target: Botulinum neurotoxin type A (Clostridium botulinum) (UniProt P0DPI0); experiment: BoNT/A light chain protease inhibitors, biochemical, multiplex microsphere flow cytometry, validation set (AID 588460); conditions: at 10 µM, stronger effect = higher value
[16] = target: Lethal factor (Bacillus anthracis) (UniProt P15917); experiment: Lethal factor protease inhibitors, Bacillus anthracis, multiplex microsphere cleavage assay, validation set (AID 588461); conditions: flow cytometry, at 10 µM, stronger effect = higher value
[17] = inhibitors of fungal efflux pumps CDR1, CDR2, MDR1, pilot screen, validation compound set, multiplex, phenotypic (AID 588506;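 active means efflux inhibition above 0.42, the validation set average plus 4 SD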;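 further: Nile Red retained in cells so higher fluorescence means more efflux inhibition; 0 = negative control wells and 1 = enniatin B 25 µM full block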); conditions: S. cerevisiae pump-expressing triplex, Nile Red efflux flow cytometry; at 10 µM; stronger effect = higher value
[18] = target: ATP-binding cassette sub-family B member 6 (Homo sapiens) (UniProt Q9NP58); experiment: ABCB6 transporter inhibitors, pilot screen, K562-ABCB6 cells, flow cytometry, validation set (AID 588550;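 active means inhibition above the screen-wide mean plus 3 SD, about 51%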;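 further: 0% = DMSO wells and 100% = benzethonium chloride 70 µM positive control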); conditions: K562-ABCB6 porphyrin accumulation, 1 h, at 10 µM, stronger effect = higher value
[19] = promoters of myeloid differentiation in arrested cells, primary screen, cell-based, GFP/MAC1 double positive, flow cytometry, validation set (AID 588685;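 active means differentiation response of at least 50%, scaled between solvent and reference control, from cells with both markers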;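 further: compound exposure lasts four days before antibody staining and flow analysis; 0% = DMSO wells and 100% = 5 µM fulvestrant positive control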); conditions: ER-HoxA9 marrow cells, stronger effect = higher value

Sequence of AP-2 complex subunit beta (Homo sapiens) (P63010 whole entry, looked up, one chain of several): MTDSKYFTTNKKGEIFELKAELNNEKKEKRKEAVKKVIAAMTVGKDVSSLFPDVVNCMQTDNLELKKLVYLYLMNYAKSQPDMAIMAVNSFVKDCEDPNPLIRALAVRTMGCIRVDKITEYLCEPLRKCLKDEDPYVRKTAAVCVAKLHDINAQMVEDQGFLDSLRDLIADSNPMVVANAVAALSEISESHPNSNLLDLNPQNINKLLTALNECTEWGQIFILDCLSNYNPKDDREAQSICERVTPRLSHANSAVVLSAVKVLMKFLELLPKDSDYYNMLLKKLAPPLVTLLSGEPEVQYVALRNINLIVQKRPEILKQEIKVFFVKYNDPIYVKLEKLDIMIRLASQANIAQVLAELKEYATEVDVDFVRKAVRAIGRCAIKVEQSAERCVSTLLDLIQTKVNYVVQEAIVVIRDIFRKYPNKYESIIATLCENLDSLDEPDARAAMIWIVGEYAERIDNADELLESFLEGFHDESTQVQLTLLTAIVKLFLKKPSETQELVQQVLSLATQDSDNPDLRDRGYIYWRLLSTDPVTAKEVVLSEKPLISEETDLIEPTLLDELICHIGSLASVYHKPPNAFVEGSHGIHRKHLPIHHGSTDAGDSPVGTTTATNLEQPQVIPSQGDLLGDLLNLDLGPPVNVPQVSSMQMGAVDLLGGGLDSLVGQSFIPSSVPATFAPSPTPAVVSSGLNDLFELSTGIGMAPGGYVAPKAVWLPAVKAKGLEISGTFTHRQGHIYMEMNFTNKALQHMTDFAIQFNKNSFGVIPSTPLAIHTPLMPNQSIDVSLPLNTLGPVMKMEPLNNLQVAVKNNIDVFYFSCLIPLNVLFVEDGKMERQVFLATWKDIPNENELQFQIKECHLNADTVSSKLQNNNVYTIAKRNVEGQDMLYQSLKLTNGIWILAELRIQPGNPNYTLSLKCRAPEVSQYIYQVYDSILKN
Sequence of Integrin beta-1 (Homo sapiens) + Integrin alpha-4 (Homo sapiens) (P05556 whole entry, looked up): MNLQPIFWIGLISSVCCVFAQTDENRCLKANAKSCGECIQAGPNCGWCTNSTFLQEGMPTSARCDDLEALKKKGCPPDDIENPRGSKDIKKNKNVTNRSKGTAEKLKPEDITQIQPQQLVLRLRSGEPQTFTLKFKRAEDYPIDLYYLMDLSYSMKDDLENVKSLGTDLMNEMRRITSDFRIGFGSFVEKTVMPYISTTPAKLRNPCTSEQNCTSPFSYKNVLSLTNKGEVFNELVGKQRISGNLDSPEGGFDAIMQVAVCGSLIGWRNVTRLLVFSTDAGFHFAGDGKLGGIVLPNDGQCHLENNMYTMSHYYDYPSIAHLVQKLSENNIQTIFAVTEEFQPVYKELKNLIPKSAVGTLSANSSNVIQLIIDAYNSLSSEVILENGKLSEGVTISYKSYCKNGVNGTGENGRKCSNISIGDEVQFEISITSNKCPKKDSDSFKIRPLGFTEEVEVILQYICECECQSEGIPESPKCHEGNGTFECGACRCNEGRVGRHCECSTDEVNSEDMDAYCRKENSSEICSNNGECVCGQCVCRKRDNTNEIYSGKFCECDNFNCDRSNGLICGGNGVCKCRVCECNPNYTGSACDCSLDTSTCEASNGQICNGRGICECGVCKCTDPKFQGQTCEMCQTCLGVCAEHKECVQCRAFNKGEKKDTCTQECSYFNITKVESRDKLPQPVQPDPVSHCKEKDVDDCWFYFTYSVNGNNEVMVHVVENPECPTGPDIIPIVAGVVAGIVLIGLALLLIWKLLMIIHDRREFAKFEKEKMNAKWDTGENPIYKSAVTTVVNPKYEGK
Sequence of Integrin beta-1 (Homo sapiens) + Integrin alpha-4 (Homo sapiens) (P13612 whole entry, looked up): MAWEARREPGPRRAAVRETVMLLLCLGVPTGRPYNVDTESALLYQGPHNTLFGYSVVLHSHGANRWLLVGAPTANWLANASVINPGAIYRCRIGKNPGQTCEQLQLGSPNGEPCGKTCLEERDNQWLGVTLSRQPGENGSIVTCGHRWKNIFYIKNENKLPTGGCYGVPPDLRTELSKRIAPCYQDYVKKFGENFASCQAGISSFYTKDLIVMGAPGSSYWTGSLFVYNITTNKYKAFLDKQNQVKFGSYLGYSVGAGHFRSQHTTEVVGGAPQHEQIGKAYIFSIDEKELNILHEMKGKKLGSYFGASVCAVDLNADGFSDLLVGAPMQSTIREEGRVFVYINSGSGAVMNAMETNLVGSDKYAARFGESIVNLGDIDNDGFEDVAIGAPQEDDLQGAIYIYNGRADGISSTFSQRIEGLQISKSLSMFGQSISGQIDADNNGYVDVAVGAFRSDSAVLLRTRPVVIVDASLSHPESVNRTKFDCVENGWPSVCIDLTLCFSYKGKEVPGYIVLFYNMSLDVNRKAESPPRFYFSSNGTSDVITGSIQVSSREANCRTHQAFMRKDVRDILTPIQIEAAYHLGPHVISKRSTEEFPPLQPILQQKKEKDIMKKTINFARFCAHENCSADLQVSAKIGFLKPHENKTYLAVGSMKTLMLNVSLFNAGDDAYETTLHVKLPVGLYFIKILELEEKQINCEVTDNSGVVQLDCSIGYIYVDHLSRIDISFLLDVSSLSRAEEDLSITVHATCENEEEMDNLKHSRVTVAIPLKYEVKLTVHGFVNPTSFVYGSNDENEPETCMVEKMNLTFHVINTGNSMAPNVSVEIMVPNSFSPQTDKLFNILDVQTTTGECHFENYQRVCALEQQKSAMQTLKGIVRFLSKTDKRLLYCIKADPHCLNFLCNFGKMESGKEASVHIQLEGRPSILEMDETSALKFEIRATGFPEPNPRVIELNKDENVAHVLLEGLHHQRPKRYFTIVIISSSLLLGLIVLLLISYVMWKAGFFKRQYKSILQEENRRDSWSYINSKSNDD
Sequence of Botulinum neurotoxin type A (Clostridium botulinum) (P0DPI0 whole entry, looked up): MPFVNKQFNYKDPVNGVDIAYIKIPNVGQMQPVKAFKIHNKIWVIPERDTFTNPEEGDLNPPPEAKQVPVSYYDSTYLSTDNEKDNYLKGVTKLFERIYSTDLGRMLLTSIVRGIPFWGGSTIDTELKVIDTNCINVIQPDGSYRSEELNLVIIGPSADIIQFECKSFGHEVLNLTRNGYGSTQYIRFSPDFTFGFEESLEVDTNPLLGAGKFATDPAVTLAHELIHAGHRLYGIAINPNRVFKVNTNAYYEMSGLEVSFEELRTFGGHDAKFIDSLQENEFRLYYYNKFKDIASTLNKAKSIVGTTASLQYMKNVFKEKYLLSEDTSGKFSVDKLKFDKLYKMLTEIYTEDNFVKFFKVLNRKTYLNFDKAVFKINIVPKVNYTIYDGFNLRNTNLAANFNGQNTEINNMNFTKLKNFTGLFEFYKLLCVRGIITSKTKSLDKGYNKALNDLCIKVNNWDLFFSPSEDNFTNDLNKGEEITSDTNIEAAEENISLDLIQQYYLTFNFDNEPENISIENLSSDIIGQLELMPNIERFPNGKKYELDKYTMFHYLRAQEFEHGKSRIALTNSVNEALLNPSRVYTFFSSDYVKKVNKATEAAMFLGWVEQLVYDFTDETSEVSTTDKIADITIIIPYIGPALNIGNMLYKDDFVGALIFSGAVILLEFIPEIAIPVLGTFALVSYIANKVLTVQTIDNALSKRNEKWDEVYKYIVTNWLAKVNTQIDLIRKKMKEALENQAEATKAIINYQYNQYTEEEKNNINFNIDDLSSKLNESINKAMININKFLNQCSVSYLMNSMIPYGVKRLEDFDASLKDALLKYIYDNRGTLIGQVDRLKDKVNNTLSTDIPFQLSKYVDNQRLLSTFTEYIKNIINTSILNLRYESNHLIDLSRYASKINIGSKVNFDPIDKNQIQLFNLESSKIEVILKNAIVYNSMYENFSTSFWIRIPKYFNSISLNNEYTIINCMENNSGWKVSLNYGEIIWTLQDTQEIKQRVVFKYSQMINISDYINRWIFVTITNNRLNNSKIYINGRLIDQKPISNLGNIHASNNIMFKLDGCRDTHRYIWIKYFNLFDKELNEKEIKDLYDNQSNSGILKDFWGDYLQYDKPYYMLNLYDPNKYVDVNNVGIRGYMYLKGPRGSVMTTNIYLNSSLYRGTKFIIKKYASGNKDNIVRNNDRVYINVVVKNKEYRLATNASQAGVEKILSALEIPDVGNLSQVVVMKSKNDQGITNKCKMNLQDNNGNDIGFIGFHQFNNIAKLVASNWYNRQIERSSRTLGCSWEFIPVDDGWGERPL
Sequence of Beta-adrenergic receptor kinase 1 (Homo sapiens) (P25098 whole entry, looked up): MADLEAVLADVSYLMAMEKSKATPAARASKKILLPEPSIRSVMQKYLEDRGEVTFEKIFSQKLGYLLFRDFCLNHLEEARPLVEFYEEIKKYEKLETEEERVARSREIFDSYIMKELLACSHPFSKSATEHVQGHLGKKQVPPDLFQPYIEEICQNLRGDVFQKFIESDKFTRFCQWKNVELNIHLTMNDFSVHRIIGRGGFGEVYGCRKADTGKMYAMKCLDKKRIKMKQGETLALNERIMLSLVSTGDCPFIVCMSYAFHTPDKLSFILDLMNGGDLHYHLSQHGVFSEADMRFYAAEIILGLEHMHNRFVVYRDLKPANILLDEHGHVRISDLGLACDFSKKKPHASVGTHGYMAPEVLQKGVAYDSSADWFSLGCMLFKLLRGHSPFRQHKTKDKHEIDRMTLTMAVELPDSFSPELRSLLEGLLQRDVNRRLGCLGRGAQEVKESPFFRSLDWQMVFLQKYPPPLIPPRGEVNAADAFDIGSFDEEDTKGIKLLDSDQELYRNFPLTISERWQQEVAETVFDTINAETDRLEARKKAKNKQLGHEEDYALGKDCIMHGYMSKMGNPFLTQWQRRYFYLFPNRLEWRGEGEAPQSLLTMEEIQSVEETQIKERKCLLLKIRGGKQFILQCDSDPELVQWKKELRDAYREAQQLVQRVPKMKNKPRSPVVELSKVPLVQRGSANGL

Row | Compound | percent of DMSO control GFP [1] | GFP response vs DMSO [2] | percent response of DMSO control [3] | GFP response vs DMSO [4] | GFP response, % of DMSO [5] | double positive events [6] | vesicle binding response [6] | inhibition [7] | superoxide response (% of plate) [8] | aptamer binding inhibition [9] | response [10] | inhibition [11] | response [12] | binding (% of control) [13] | inhibition [14] | inhibition [15] | inhibition [16] | efflux inhibition (fraction of control) [17] | inhibition [18] | differentiation response [19]
1 | CN1C2CCC1CC(OC(=O)c1ccc(Cl)cc1)C2 (stereo not given) | 99.9% (inactive) | 98.5% (inactive) | 98.6% (inactive) | 119% (inactive) | 108% (inactive) | 62.2% | 228% (inactive) | 11.9% (inactive) | 99.6% (inactive) | -1% (inactive) | -2.49% (inactive) | -3.16% (inactive) | 2.46% (inactive) | 99.5% (inactive) | 0% (inactive) | -1.9% (inactive) | -2.9% (inactive) | -0.03 (inactive) | 4% (inactive) | -13.6% (inactive)
2 | O=C1NCCN2CCCC12 (stereo not given) | 100% (inactive) | 99.7% (inactive) | 102% (inactive) | 93.7% (inactive) | 102% (inactive) | 58.7% | 108% (inactive) | 12.3% (inactive) | 92.8% (inactive) | 0% (inactive) | 0.01% (inactive) | 4.79% (inactive) | 113% (active) | 101% (inactive) | -0.2% (inactive) | -0.6% (inactive) | 5.9% (inactive) | -0.09 (inactive) | 21% (inactive) | -11.9% (inactive)
3 | COc1cc2c3cc1Oc1cc(ccc1O)C[C@@H]1c4c(cc(OC)c(O)c4Oc4ccc(cc4)C[C@H]3N(C)CC2)CCN1C | 88.2% (inactive) | 125% (inactive) | 107% (inactive) | 81.4% (inactive) | 90.5% (inactive) | 56.5% | 214% (inactive) | 7.43% (inactive) | 92.4% (inactive) | 2% (inactive) | 17.5% (inactive) | 19.2% (inactive) | 1.91% (inactive) | 105% (inactive) | -3.1% (inactive) | -3% (inactive) | -7.1% (inactive) | 0.05 (inactive) | 10% (inactive) | -3.28% (inactive)
4 | COc1ccc(OC)c([C@@H](O)[C@H](C)NC(C)(C)C)c1 | 100% (inactive) | 102% (inactive) | 94.5% (inactive) | 91.5% (inactive) | 88.8% (inactive) | 62% | 157% (inactive) | -6.45% (inactive) | 102% (inactive) | 0% (inactive) | 14.8% (inactive) | -6.97% (inactive) | 0.56% (inactive) | 106% (inactive) | -0.4% (inactive) | -1.1% (inactive) | 1.4% (inactive) | 0.28 (inactive) | 18% (inactive) | -6.03% (inactive)
